Data taken from PubChem BioAssay.
For some assays here: Potency and affinity values are given separately. Calls of active or inactive are those of the source. Unless noted, no rule for the calls is given here.

Legend:
[1] = antimalarial activity against Dd2 strain (AID 2302;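 active = growth inhibition above 50% at the single 2 µM test dose, taken to imply half-maximal potency below 2 µM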;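 also: 0% = DMSO untreated growth and 100% = chloroquine plus artemisinin killed control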); conditions: P. falciparum Dd2 in RBCs, LDH growth readout, 72 h; at 2 µM; stronger effect = higher value
[2] = HepG2 cytotoxicity, primary screen, cytotoxicity control for P. falciparum antimalarial project, cell-based, ATP luminescence (AID 2303;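 active = inhibition above 50%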;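 also: 0% = DMSO wells and 100% = digitonin-killed cells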); conditions: HepG2 viability, 24-48 h, at 10 µM, stronger effect = higher value
[3] = biological target: L-lactate dehydrogenase (Plasmodium falciparum (isolate CDC / Honduras)) (UniProt Q27743); assay: PfLDH activity inhibition – cell lysate, 3D7 strain, counter-screen for P. falciparum growth inhibition project (AID 2304);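 also: 0% = vehicle and 100% = reference inhibitor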; conditions: P. falciparum 3D7 crude extract, LDH APAD/NBT absorbance; at 2 µM; stronger effect = higher value
Chain of L-lactate dehydrogenase (Plasmodium falciparum (isolate CDC / Honduras)) (Q27743 whole entry, looked up): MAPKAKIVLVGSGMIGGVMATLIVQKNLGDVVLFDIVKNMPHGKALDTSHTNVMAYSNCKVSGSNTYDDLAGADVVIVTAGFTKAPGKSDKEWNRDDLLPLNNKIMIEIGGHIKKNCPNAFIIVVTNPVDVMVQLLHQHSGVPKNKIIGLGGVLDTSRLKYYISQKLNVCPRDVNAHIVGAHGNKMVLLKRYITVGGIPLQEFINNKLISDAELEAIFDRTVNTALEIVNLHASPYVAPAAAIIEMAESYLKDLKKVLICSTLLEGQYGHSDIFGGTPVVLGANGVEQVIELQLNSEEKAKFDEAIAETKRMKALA

[4] = inhibition of 3D7 malaria parasite growth – strain 3D7 (AID 2306);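 also: 0% = DMSO wells and 100% = chloroquine plus artemisinin control wells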; conditions: P. falciparum 3D7 erythrocytic growth, LDH absorbance, 72 h; at 2 µM; stronger effect = higher value
[5] = biological target: Calcium-dependent protein kinase 1 (Plasmodium falciparum (isolate 3D7)) (UniProt P62344); assay: PfCDPK1 kinase inhibitors, biochemical, TCAMS library (AID 1159585; cut-off not given, nearly all actives have IC50 up to about 0.98 µM;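 also: inhibitors leave more ATP so luminescence rises with inhibition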); conditions: recombinant PfCDPK1, Kinase-Glo ATP depletion luminescence
Chain of Calcium-dependent protein kinase 1 (Plasmodium falciparum (isolate 3D7)) (P62344 whole entry, looked up): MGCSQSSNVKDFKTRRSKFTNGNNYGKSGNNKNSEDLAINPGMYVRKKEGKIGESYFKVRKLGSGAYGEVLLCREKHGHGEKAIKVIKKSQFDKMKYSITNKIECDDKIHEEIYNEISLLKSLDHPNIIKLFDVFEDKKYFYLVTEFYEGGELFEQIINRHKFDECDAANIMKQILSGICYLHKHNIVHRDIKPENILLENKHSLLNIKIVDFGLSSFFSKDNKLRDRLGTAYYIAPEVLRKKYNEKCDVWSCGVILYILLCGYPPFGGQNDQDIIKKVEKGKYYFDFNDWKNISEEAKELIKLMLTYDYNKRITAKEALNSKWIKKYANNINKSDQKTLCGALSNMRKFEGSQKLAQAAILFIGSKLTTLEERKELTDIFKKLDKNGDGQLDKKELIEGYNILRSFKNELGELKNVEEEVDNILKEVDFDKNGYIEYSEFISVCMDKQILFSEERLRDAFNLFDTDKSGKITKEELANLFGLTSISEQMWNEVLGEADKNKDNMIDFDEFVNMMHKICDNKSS

[6] = biological target: Plasmodium falciparum protein kinase 6 (PK6, PF3D7_1337100) (UniProt Q8IDW1); assay: PfPK6 kinase inhibitors, biochemical, TCAMS library (AID 1159586); conditions: recombinant PfPK6, Kinase-Glo ATP depletion luminescence
Chain of Plasmodium falciparum protein kinase 6 (PK6, PF3D7_1337100) (Q8IDW1 1-305): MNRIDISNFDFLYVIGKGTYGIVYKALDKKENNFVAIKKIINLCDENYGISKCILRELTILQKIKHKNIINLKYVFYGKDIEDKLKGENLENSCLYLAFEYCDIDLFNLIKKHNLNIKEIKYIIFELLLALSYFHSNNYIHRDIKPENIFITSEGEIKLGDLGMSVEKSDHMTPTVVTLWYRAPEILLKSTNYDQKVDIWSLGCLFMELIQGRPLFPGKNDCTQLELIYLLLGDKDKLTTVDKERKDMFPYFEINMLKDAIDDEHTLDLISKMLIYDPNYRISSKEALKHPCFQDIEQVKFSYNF

[7] = biological target: Protein kinase 7 (PK7), Plasmodium falciparum 3D7 (PF3D7_0213400) (UniProt Q7YTF7); assay: inhibition of Plasmodium PK7 catalytic activity – biochemical, TCAMS antimalarial set, Kinase-Glo luminescence (AID 1159587); conditions: recombinant PfPK7, Kinase-Glo ATP depletion luminescence
Chain of Protein kinase 7 (PK7), Plasmodium falciparum 3D7 (PF3D7_0213400) (Q7YTF7 1-343): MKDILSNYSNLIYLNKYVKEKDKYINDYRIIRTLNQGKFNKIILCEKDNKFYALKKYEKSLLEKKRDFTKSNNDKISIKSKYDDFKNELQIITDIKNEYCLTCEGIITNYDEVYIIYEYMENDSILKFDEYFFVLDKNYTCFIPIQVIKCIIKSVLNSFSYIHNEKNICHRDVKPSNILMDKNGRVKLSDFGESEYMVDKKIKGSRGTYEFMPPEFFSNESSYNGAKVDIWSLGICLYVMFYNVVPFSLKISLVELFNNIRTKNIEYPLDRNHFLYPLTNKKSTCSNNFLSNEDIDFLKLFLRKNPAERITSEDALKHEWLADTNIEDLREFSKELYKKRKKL

[8] = biological target: Calcium-dependent protein kinase 4 (Plasmodium falciparum (isolate 3D7)) (UniProt Q8IBS5); assay: PfCDPK4 kinase inhibitors, biochemical, TCAMS library (AID 1159588; cut-off not given, nearly all actives have IC50 up to about 0.91 µM); conditions: recombinant PfCDPK4, Kinase-Glo ATP depletion luminescence
Chain of Calcium-dependent protein kinase 4 (Plasmodium falciparum (isolate 3D7)) (Q8IBS5 whole entry, looked up): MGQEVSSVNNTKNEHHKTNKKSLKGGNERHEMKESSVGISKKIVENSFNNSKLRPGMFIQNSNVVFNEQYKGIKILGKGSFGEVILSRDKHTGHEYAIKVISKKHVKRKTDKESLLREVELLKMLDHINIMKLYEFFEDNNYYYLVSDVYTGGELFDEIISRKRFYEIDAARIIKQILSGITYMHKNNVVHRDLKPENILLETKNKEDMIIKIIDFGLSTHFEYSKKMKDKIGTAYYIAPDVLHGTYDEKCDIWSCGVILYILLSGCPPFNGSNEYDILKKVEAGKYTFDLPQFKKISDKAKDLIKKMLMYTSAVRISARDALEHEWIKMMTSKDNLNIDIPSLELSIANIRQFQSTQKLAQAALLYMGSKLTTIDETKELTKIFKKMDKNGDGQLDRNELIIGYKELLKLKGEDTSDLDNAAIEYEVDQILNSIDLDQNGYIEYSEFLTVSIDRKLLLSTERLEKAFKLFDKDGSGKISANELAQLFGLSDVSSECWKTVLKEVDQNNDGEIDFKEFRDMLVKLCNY

COc1cccc(-c2cccc(-c3ccc(NC(=O)c4ccc([N+](=O)[O-])o4)cc3)n2)c1
inactive: inhibition [3] 6% | outcome [5] | outcome [6] | outcome [7] | outcome [8]
active: growth inhibition [1] 94% | inhibition [2] 98% | growth inhibition [4] 97%

CC[C@H](C)CNC(=O)c1cncc(-c2cccc(CNC3Cc4ccccc4C3)c2)c1
inactive: inhibition [2] 5% | inhibition [3] 0% | outcome [5] | outcome [6] | outcome [7] | outcome [8]
active: growth inhibition [1] 76% | growth inhibition [4] 101%

OCC1CCN(Cc2ccc(-c3cccc(-c4nc5ccc(F)cc5[nH]4)c3)cc2)CC1
inactive: growth inhibition [1] 25% | inhibition [2] 14% | inhibition [3] -3% | outcome [5] | outcome [6] | outcome [7] | outcome [8]
active: growth inhibition [4] 100%

CN(C)c1ccc(-c2ccc(C(=O)NC3CCN(Cc4ccccc4)CC3)s2)cc1
active: growth inhibition [4] 92%
inactive: growth inhibition [1] 10% | inhibition [2] 20% | inhibition [3] -3% | outcome [5] | outcome [6] | outcome [7] | outcome [8]

CN1CCN(c2nsc3ccc(-c4ccc(NC(=O)Nc5cc(C(F)(F)F)ccc5F)cc4)cc23)CC1
inactive: inhibition [3] -3% | outcome [5] | outcome [6] | outcome [7] | outcome [8]
active: growth inhibition [1] 64% | inhibition [2] 100% | growth inhibition [4] 99%

Cc1ccc(-c2nnc3c4ccccc4c(C)nn23)cc1S(=O)(=O)N1CCN(CCO)CC1
active: growth inhibition [1] 62% | growth inhibition [4] 85%
inactive: inhibition [2] 16% | inhibition [3] -4% | outcome [5] | outcome [6] | outcome [7] | outcome [8]

CCOc1cc2c(cc1S(=O)(=O)c1ccc(COc3ccc(C(F)(F)F)cc3)cc1)CCN(C)CC2
active: growth inhibition [4] 87%
inactive: growth inhibition [1] 14% | inhibition [2] 27% | inhibition [3] -5% | outcome [5] | outcome [6] | outcome [7] | outcome [8]

CN(C)CCCNCc1ccc(-c2ccc(F)c(Cl)c2)o1
active: growth inhibition [1] 69% | growth inhibition [4] 93%
inactive: inhibition [2] 29% | inhibition [3] -7% | outcome [5] | outcome [6] | outcome [7] | outcome [8]

CC(C)C[C@H](NC(=O)c1ccc(OCCN2CCOCC2)cc1)C(=O)N[C@H](/C=N/NC(=O)OC(C)(C)C)CCc1ccccc1
inactive: inhibition [2] 8% | inhibition [3] -4% | outcome [5] | outcome [6] | outcome [7] | outcome [8]
active: growth inhibition [1] 87% | growth inhibition [4] 96%

COc1ccccc1-n1c(SCC(=O)c2ccc3c(c2)CC(=O)N3C)nnc1-c1cccs1
active: growth inhibition [1] 55% | growth inhibition [4] 95%
inactive: inhibition [2] 7% | inhibition [3] -3% | outcome [5] | outcome [6] | outcome [7] | outcome [8]

CCOc1ccc(-c2nonc2NC(=O)c2ccccc2F)cc1OCC
active: growth inhibition [1] 100% | growth inhibition [4] 90%
inactive: inhibition [2] -8% | inhibition [3] 0% | outcome [5] | outcome [6] | outcome [7] | outcome [8]

O=C(Cc1cnc[nH]1)Nc1cccc(-c2ccc(-c3nc4ccc(F)cc4[nH]3)s2)c1
inactive: inhibition [2] 4% | inhibition [3] -12% | outcome [5] | outcome [6] | outcome [7] | outcome [8]
active: growth inhibition [1] 94% | growth inhibition [4] 101%

Brc1cc2c(cc1C=NNc1nc(Nc3ccccc3)nc(Nc3ccccc3)n1)OCO2
active: growth inhibition [4] 100%
inactive: growth inhibition [1] 32% | inhibition [2] -7% | inhibition [3] 1% | outcome [5] | outcome [6] | outcome [7] | outcome [8]

CCC[C@@H]([C@@H](CC1CCCCC1)C(=O)N[C@H](C(=O)Nc1nccs1)[C@@H](C)OCc1ccccc1)N(O)C=O
inactive: inhibition [3] -3% | outcome [5] | outcome [6] | outcome [7] | outcome [8]
active: growth inhibition [1] 99% | inhibition [2] 51% | growth inhibition [4] 100%

CC(=O)Nc1ccc(C(=O)Nc2cccc(-c3cccc(-c4nc5ccc(F)cc5[nH]4)c3)c2)cn1
active: growth inhibition [1] 98% | growth inhibition [4] 99%
inactive: inhibition [2] -5% | inhibition [3] 1% | outcome [5] | outcome [6] | outcome [7] | outcome [8]

Clc1ccc(OCCC2CCN(CCCCCCN3CCCCC3)CC2)cc1Cl
active: inhibition [2] 86% | growth inhibition [4] 97%
inactive: growth inhibition [1] 36% | inhibition [3] 9% | outcome [5] | outcome [6] | outcome [7] | outcome [8]

O=C(NCCCCCN1CCC(c2c[nH]c3ccccc23)CC1)Nc1cccc(I)c1
active: inhibition [2] 70% | growth inhibition [4] 99%
inactive: growth inhibition [1] 11% | inhibition [3] -8% | outcome [5] | outcome [6] | outcome [7] | outcome [8]

CC[C@H](C)CNC(=O)c1cccc(-c2cccc(CNCC3CNCCCO3)c2)n1 (stereo not given in full)
inactive: inhibition [2] 15% | inhibition [3] 1% | outcome [5] | outcome [6] | outcome [7] | outcome [8]
active: growth inhibition [1] 54% | growth inhibition [4] 91%

NC1CCN(Cc2ccc(-c3cccc(-c4nc5ccccc5[nH]4)c3)cc2)C1 (stereo not given)
active: growth inhibition [4] 98%
inactive: growth inhibition [1] -3% | inhibition [2] 19% | inhibition [3] 5% | outcome [5] | outcome [6] | outcome [7] | outcome [8]

CC(C)Sc1nc2c(c(=O)n1CCc1ccccc1)C1(CCCC1)Cc1ccccc1-2
active: growth inhibition [1] 88% | growth inhibition [4] 102%
inactive: inhibition [2] -3% | inhibition [3] -4% | outcome [5] | outcome [6] | outcome [7] | outcome [8]

COc1ccccc1C1CCN(C2CCC(NC(=O)/C=C/c3cccc(Cl)c3)CC2)CC1 (stereo not given)
inactive: growth inhibition [1] 20% | inhibition [3] 3% | outcome [5] | outcome [6] | outcome [7] | outcome [8]
active: inhibition [2] 54% | growth inhibition [4] 92%

O=C(/C=C/c1ccc(Cl)cc1)Nc1ccc2nc(CN3CCCC3)ccc2c1
active: growth inhibition [4] 85%
inactive: growth inhibition [1] 30% | inhibition [2] 47% | inhibition [3] -2% | outcome [5] | outcome [6] | outcome [7] | outcome [8]

COc1ccc(CCN(C)CCCN2CCC(NC(=O)c3cccc4c(=O)c5ccccc5sc34)CC2)cc1OC
inactive: inhibition [3] 4% | outcome [5] | outcome [6] | outcome [7] | outcome [8]
active: growth inhibition [1] 79% | inhibition [2] 67% | growth inhibition [4] 97%

Cc1cc(NC(=O)c2cccs2)ccc1OC1CCN(Cc2ccccc2)CC1
active: growth inhibition [1] 91% | growth inhibition [4] 95%
inactive: inhibition [2] 10% | inhibition [3] 4% | outcome [5] | outcome [6] | outcome [7] | outcome [8]

Cc1ccc(/C=C/C(=O)NCCCCCN2CCN(C(=O)Nc3ccc(Cl)c(C(F)(F)F)c3)CC2)cc1
inactive: growth inhibition [1] -3% | inhibition [2] 10% | inhibition [3] -2% | outcome [5] | outcome [6] | outcome [7] | outcome [8]
active: growth inhibition [4] 93%

N#Cc1ccc2c(c1)CCN(CCC1CCC(NC(=O)/C=C/c3cccc4ccccc34)CC1)CC2 (stereo not given)
active: growth inhibition [4] 96%
inactive: growth inhibition [1] 12% | inhibition [2] 16% | inhibition [3] -6% | outcome [5] | outcome [6] | outcome [7] | outcome [8]

Cc1cccc2[nH]c(-c3cccc(-c4cccc(C(=O)N5CCCCC5CN5CCC(O)C5)c4)c3)nc12 (stereo not given)
active: growth inhibition [1] 71% | growth inhibition [4] 89%
inactive: inhibition [2] 19% | inhibition [3] -5% | outcome [5] | outcome [6] | outcome [7] | outcome [8]

NC(N)=NC(=O)Nc1cc(Cl)c(Cl)c(Cl)c1
active: growth inhibition [1] 100% | growth inhibition [4] 101%
inactive: inhibition [2] -2% | inhibition [3] 6% | outcome [5] | outcome [6] | outcome [7] | outcome [8]

Cc1nc2nc(N)nc(N)c2c(C)c1Cc1ccc(Cl)cc1
inactive: growth inhibition [1] 22% | inhibition [3] 0% | outcome [5] | outcome [6] | outcome [7] | outcome [8]
active: inhibition [2] 62% | growth inhibition [4] 94%

CN(C)c1cccc(-c2cnc3ccc(NCc4cccc(Cl)c4)nn23)c1
inactive: inhibition [2] 11% | inhibition [3] -3% | outcome [5] | outcome [6] | outcome [7] | outcome [8]
active: growth inhibition [1] 98% | growth inhibition [4] 99%

CCc1nn2c(Nc3ccncc3)cc(C)nc2c1-c1ccccc1
active: growth inhibition [1] 98% | growth inhibition [4] 100%
inactive: inhibition [2] 4% | inhibition [3] 0% | outcome [5] | outcome [6] | outcome [7] | outcome [8]

COc1cc2nc(Nc3ccc(N4CCOCC4)cc3)nc(N)c2cc1OC
inactive: growth inhibition [1] 10% | inhibition [2] 8% | inhibition [3] -3% | outcome [5] | outcome [6] | outcome [7] | outcome [8]
active: growth inhibition [4] 95%

Oc1c(C(Nc2nc3ccccc3s2)c2ccc(OC(F)F)cc2)ccc2cccnc12 (stereo not given)
inactive: inhibition [3] 4% | outcome [5] | outcome [6] | outcome [7] | outcome [8]
active: growth inhibition [1] 85% | inhibition [2] 62% | growth inhibition [4] 92%

O=C(Nc1ccc2c(c1)CCN2C1CCN(Cc2csc3ccccc23)C1)c1ccco1 (stereo not given)
inactive: inhibition [2] -5% | inhibition [3] -2% | outcome [5] | outcome [6] | outcome [7] | outcome [8]
active: growth inhibition [1] 95% | growth inhibition [4] 95%

COc1ccc2nc(-c3ccccc3)cc(NN=Cc3ccc([N+](=O)[O-])o3)c2c1
inactive: inhibition [3] -7% | outcome [5] | outcome [6] | outcome [7] | outcome [8]
active: growth inhibition [1] 99% | inhibition [2] 90% | growth inhibition [4] 100%

CCC(C)NCCC(c1ccccc1)c1ccccc1O (stereo not given)
inactive: inhibition [2] 4% | inhibition [3] 4% | outcome [5] | outcome [6] | outcome [7] | outcome [8]
active: growth inhibition [1] 74% | growth inhibition [4] 97%

CN(C)CCCN(C)c1cccc2c1nc(-c1cccnc1)n2CCNCc1ccccc1
inactive: inhibition [2] 4% | inhibition [3] 4% | outcome [5] | outcome [6] | outcome [7] | outcome [8]
active: growth inhibition [1] 88% | growth inhibition [4] 89%

CC(C)N1CCN(CCCNc2c3ccccc3nc3ccccc23)CC1
active: growth inhibition [4] 100%
inactive: growth inhibition [1] 1% | inhibition [2] 29% | inhibition [3] 8% | outcome [5] | outcome [6] | outcome [7] | outcome [8]

CCCC(C)NC(=O)[C@H]1CNCCN1C(=O)CCCc1ccccc1 (stereo not given in full)
active: growth inhibition [1] 98% | growth inhibition [4] 96%
inactive: inhibition [2] 47% | inhibition [3] 4% | outcome [5] | outcome [6] | outcome [7] | outcome [8]

COc1cccc(Nc2nnc(SCC(=O)NNC(=O)c3ccccn3)s2)c1
inactive: inhibition [3] -1% | outcome [5] | outcome [6] | outcome [7] | outcome [8]
active: growth inhibition [1] 95% | inhibition [2] 52% | growth inhibition [4] 99%
